High-throughput results deposited in PubChem BioAssay by National Center for Advancing Translational Sciences (NCATS).
FMDV inh – blocks foot and mouth disease virus; FMDV antiviral cell-based qHTS; Potency, µM (highest dose often 57.9 µM), hits mostly inhibitors; 410,000 compounds, 1.2% hits; calls by dose curve; tested in HEK293T cells; note: read-out not given here; nearly all actives have a fitted effect of over 45% in size
HCMV antiviral – human cytomegalovirus inhibition; HFF cells, HCMV-luciferase reporter, 72 h; stronger effect = lower value; activity change, negative = inhibition, % at 57.5 µM; 410,000 compounds, 4.5% hits; AID 1259415; in the data active = activity change below about -60%; inconclusive = no clear call, values can overlap the other calls; inactive = above about -39%
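Inhibition of viral replication was scored as loss of reporter luminescence in HFFs infected with HCMV-luciferase (MOI 1 PFU/cell) for 72 h; compounds tested at 2 doses, normalized to buffer and Salinomycin controls.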
MARV entry inh – Marburg virus entry inhibition; Marburg virus pseudotyped entry inhibition, cell reporter; Potency, µM (top dose mostly 37.8 µM), hits mostly inhibitors; 300,000 compounds, 1.8% hits; AID 540276; calls by dose curve; tested in HEK293 cells
Lassa entry inh – blocks Lassa virus binding to or entry into cells; Lassa virus pseudotype entry inhibition, cell reporter; Potency, µM (titrated, usually from 37.9 µM), hits mostly inhibitors; 300,000 compounds, 1.2% hits; AID 540256; calls by dose curve; tested in HEK293 cells; note: nearly all actives have a fitted effect of over 50% in size
Numbers stand for hits; n = inactive; u = inconclusive; x = no result shown; + = active, no number. Shown are actives, neighbours in structure and some others; about 6.2% of the full set was active somewhere.

SMILES	FMDV inh	HCMV antiviral	MARV entry inh	Lassa entry inh
COc1ccc(-c2csc(C(C)(O)c3cccc(OC)c3)n2)cc1 (stereo not given)	u	-65	x	x
Cc1ccc(NC(=O)Cn2c(=O)oc3cc(S(=O)(=O)N4CCC(C)CC4)ccc32)cc1C	n	-69	n	x
C[C@]12CCCCC3=CC(=O)C=C[C@@]31OC(=O)CC2	x	n	x	x
N#Cc1ccc2c(c1)C[C@]1(CCCCN3C(=O)c4ccccc4C3=O)Oc3c(c(=O)oc4ccc(F)cc34)[C@@H]2O1	x	x	n	x
CC(=O)N1CCC(=NNc2nc3ccccc3[nH]2)CC1	n	n	u	n
COC(=O)c1cn[nH]c1NC(=S)Nc1ccc(C)cc1Cl	u	n	u	7.3µM
CCCCc1c(CCC)c(=N)c2ccccc2n1C	u	-98	u	u
COC(=O)CC1OC1[C@H](C)[C@@H](OC)C(C)C (stereo not given in full)	x	x	n	u
CCc1ccc(/C=C2/SC(=S)N(CCCC(=O)Nc3ccccc3C(=O)O)C2=O)cc1	u	n	n	n
CCCCN1C=CC(=C2C(=O)c3ccccc3C2=O)C=C1	10µM	-88.1	u	u
CCC[C@H]1[C@@H](NS(=O)(=O)c2ccc(C#N)cc2)CC[C@@]23CCCN2C(=O)CCC[C@@H]13	x	n	x	x
COc1ccc2cc(S(=O)(=O)N3CCCCC3)ccc2c1S(=O)(=O)N1CCCCC1	u	-71.8	u	n
CCOC(=O)CC1=C(C(=O)OCC)[C@H](c2ccc(OC)c(OC)c2)C(C#N)=C(N)O1	x	x	n	x
Cn1c(=O)c2c(nc(SCc3nc(N)nc(N4CCCCC4)n3)n2C)n(C)c1=O	n	-69	n	u
CCOc1ncccc1C(=O)NCCc1ccc(S(N)(=O)=O)cc1	n	-67	n	n
O=C(NCCc1nnc2n1CCN(Cc1cc3ccccc3o1)CC2)c1ccoc1	n	x	x	x
CCN(CC)c1cc(C)c2cc(NC(=O)c3cccc(F)c3)ccc2n1	n	u	u	n
CCOc1ccc(CCNC(=O)CCn2c(=O)c3cccn3c3cccnc32)cc1	n	n	x	n
O=C1c2ccccc2C(=O)N1OS(=O)(=O)c1ccc(F)cc1	u	n	x	x
O=C(NC(=S)Nc1ccc(N2CCOCC2)cc1)c1ccc2c(c1)OCCO2	n	-85	n	u
COc1ccc(-n2ncc(C(=O)NCCCN3CCCCC3)c2C2CCN(C(=O)OC(C)(C)C)CC2)cc1	n	+	x	n
Cc1ccc(-n2ncc(C(=O)NCCN3CCCC3)c2C2CCN(C(=O)OC(C)(C)C)CC2)cc1	n	n	x	n
c1ccc(C(c2ccccc2)N2CC[C@@]3(CCCNC3)C2)cc1	n	x	x	x
COCCN1CCN(C(=O)c2cnn(-c3nccc(-c4ccco4)n3)c2C2CC2)CC1	n	x	x	x
CNc1nc2cc([N+](=O)[O-])c([N+](=O)[O-])cc2nc1NC	u	-86	7.9µM	n
SMILES	FMDV inh	HCMV antiviral	MARV entry inh	Lassa entry inh
Cc1ccc(NC(=S)Nc2ccc(C(C)C)cc2)cc1S(=O)(=O)N1CCCCCC1	n	-99	u	u
O=C(Nc1ccc(Cl)c([N+](=O)[O-])c1)C(Sc1ccccc1)c1ccccc1 (stereo not given)	u	-102.3	u	u
O=C(/C=C/c1cccs1)Nc1ccc(N2CCOCC2)c(S(=O)(=O)Nc2cc(Cl)ccc2Cl)c1	n	n	n	n
COc1ccc(C(=O)NC(=S)Nc2ccc(CN3CCOCC3)cc2)cc1	u	n	n	u
C=CCOC(=O)N[C@H](c1ccco1)C(C(C)=O)C(C)=O	x	x	n	x
Cc1ccc(C(O)c2ncc(-c3ccc(C(F)(F)F)cc3)[nH]2)cc1F (stereo not given)	n	n	x	x
Cc1nc2ccc(S(=O)(=O)N(C)CC(=O)Nc3cccc(C(F)(F)F)c3)cc2s1	u	n	n	n
CC(=O)Nc1ccc(Nc2nc(C)c([N+](=O)[O-])c(N(C)c3ccccc3)n2)cc1	31.6µM	u	n	u
O=C(CN1CCN(Cc2ccc(F)cc2Cl)S1(=O)=O)Nc1ccc(F)cc1	n	n	x	n
N[C@@H](Cc1ccc(N(CCCl)CCCl)cc1)C(=O)O	n	n	5.8µM	x
Cc1ccc(C(=O)N/N=C/c2ccc(-c3ccccc3[N+](=O)[O-])o2)cn1	n	-64	n	n
COCCNCc1ccc(C(C)C)cc1	n	n	x	x
COc1ccc(Br)cc1CN(C)C(C)C(=O)Nc1cc([N+](=O)[O-])ccc1OC (stereo not given)	n	n	14µM	n
Cc1onc(-c2ccccc2)c1C(=O)NC(=S)NNC(=O)c1ccccc1O	u	-69.8	3.16µM	u
O=C(NC(=S)Nc1ccccc1N1CCCC1)c1ccco1	n	n	n	n
COc1ccc(CNC(=O)c2nc(SCc3ccc(C)cc3)ncc2Cl)cc1	n	-70	n	u
COc1ccc(CC2S/C(=N/N=C/c3ccccc3O)NC2=O)cc1 (stereo not given)	n	u	x	x
CC(C)c1ccc2c(c1)C(N1CCNCC1)Cc1ccc(F)cc1S2 (stereo not given)	n	-98	u	u
CCOP(=O)(OCC)c1nc(-c2ccc(OC)cc2)oc1N1CCOCC1	n	n	n	n
Cc1ccc(C(=O)N(CCN2CCCCC2)CC2CCCN(C3CCCC3)C2)s1 (stereo not given)	n	n	8.9µM	u
CN(C)c1ccc(/C=N/Nc2nncc3ccccc23)cc1	7.9µM	n	u	u
N=c1c2c(-c3ccccc3)c(-c3ccccc3)n(Cc3ccco3)c2ncn1Cc1ccco1	25.1µM	n	u	u
Cc1cccc(N(Cc2cc(=O)[nH]c3ccccc23)C(=O)CCl)c1	20µM	-96	x	x
CC(C)(C)c1ccc(C(=O)NNC(=S)NCc2ccco2)cc1	n	n	u	u
CCN1CCN(S(=O)(=O)c2ccc(C(=O)Nc3sc4c(c3C(N)=O)CCN(CC)C4)cc2)CC1	n	n	8.91µM	u
SMILES	FMDV inh	HCMV antiviral	MARV entry inh	Lassa entry inh
CC(C)C(=O)N1c2nc(C(C)C)nn2C2(CCCCC2)[C@@H]2CCCC[C@@H]21	u	n	n	n
Cc1cc(C)cc(OCc2nc3ncc(Br)cc3[nH]2)c1	n	-63	u	u
CCOc1ccc(-c2c(C(=O)N/N=C/c3ccc(O)cc3)nnn2-c2nonc2N)cc1	n	n	n	u
CCC(=O)NC(c1ccc(OC)cc1)c1cc(Cl)c2cccnc2c1O (stereo not given)	n	n	2.2µM	2.8µM
COc1cc([N+](=O)[O-])cc(/C=N/NC(=O)C(C)Nc2cccc3ccccc23)c1O (stereo not given)	n	-61	n	n
Cc1cc(C)cc(NC(=O)CN(c2cc(C(F)(F)F)ccc2Cl)S(=O)(=O)c2ccccc2)c1	n	n	n	n
CCN(CC)S(=O)(=O)c1ccc2c(c1)N(CC(=O)Nc1ccccc1F)C(=O)C1CCCN21 (stereo not given)	n	n	n	n
CCc1nc(OCc2ccccc2)c2sc3nc4c(cc3c2n1)COC(C)(C)C4	n	n	16µM	n
CC(C)C(=O)Nc1cccc(S(=O)(=O)c2cccc(NC(=O)C(C)C)c2)c1	n	n	u	0.63µM
O=C(NNc1c2ccccc2nc2ccccc12)c1cccc(O)c1	n	-60.8	u	n
CC(=O)N1CCN(c2ccc(NC(=O)c3ccc([N+](=O)[O-])o3)cc2Cl)CC1	n	-98	u	u
O=C1NC2C(=CC(O)C(O)C2O)c2cc3c(c(O)c21)OCO3 (stereo not given)	n	-100.5	u	u
